Among the test systems are HCT-15 colon; HT29 colon; SNB-75 CNS; SNB-19 CNS; U251 CNS; PC-3 prostate; SK-MEL-5 melanoma; UACC-62 melanoma; LOX IMVI melanoma; SK-MEL-2 melanoma; EKVX NSCLC; SN12C renal; UO-31 renal; TK-10 renal; ACHN renal; CAKI-1 renal; A498 renal; CCRF-CEM leukemia; MOLT-4 leukemia; SK-MEL-28 melanoma.
Holding throughout (assay): NCI-60 one-dose screen, 48 h (100 = growth as untreated, 0 = no growth, -100 = all killed)
Common to all, as to conditions: 10 µM unless noted

Each structure is given as a SMILES string. Several values for one entry are separate records, joined by “and”; a condition that tells them apart may be missing. Equal values may be shown once. This is part of a sample that, as a whole, favours compounds with a hit. Of some 83,000 tested, about 20% had one in any assay.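 Negative percent growth values reflect cell death: -40 means 40% of the cells present at the start died, and -100 means all died.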 A structure can be active in one record and inactive in another. Activity calls are given as the source filed them. How the source made its calls: active means growth percent below 10; inactive means the rest.

As to `CC1=C(/C=C/C(C)=C/C=C/C(C)=C/C=N/NC(=S)NC(=S)N/N=C/C=C(C)/C=C/C=C(C)/C=C/C2=C(C)CCCC2(C)C)C(C)(C)CCC1`, the growth in the test with HCT-15 colon is 26.5% (inactive) and -6.65% (active); with HT29 colon, -0.991% (active) and -29.3% (active); with SNB-75 CNS it was -4.78% (active) and -40% (active); in the test with SNB-19 CNS it was 36.2% (inactive) and 16.3% (inactive); in the test on U251 CNS, -61.8% (active) and -94.4% (active); in the test with PC-3 prostate it was -1.77% (active) and -12.4% (active). Also, the growth with SK-MEL-5 melanoma was -63% (active) and -96.5% (active); in the test with UACC-62 melanoma, -60% (active) and -75.5% (active); in the test on LOX IMVI melanoma, -100% (active) and -93.6% (active); in the test with SK-MEL-2 melanoma, -66.4% (active) and -84.6% (active); in the test with EKVX NSCLC, 36% (inactive) and 25.5% (inactive); in the test on SN12C renal it was -29% (active) and -55.2% (active). Also, the growth with UO-31 renal is -36% (active) and -47.4% (active); in the test with TK-10 renal, -8.64% (active) and -42.5% (active); in the test on ACHN renal it was 38.9% (inactive) and 10.2% (inactive); with CAKI-1 renal, -37.9% (active) and -20.1% (active); with A498 renal, 23.6% (inactive) and -47.4% (active); in the test with CCRF-CEM leukemia, -16.5% (active) and -23.4% (active). For the same compound, the growth with MOLT-4 leukemia was -22.2% (active) and -41.2% (active).

As to `O=[N+]([O-])c1ccc(Oc2ccccc2)cc1`, the growth with HCT-15 colon was 123% (inactive) and 104% (inactive); in the test with HT29 colon, 113% (inactive) and 103% (inactive); in the test on SNB-19 CNS, 97% (inactive) and 114% (inactive); with U251 CNS, 102% (inactive) and 105% (inactive); with PC-3 prostate, 81.9% (inactive) and 88.4% (inactive); with SK-MEL-5 melanoma, 109% (inactive) and 108% (inactive). The growth in the test with UACC-62 melanoma was 107% (inactive) and 106% (inactive); in the test with LOX IMVI melanoma, 95.3% (inactive) and 99.3% (inactive); in the test with SK-MEL-28 melanoma, 108% (inactive); in the test with SK-MEL-2 melanoma, 112% (inactive) and 117% (inactive); in the test with EKVX NSCLC, 100% (inactive) and 122% (inactive); with SN12C renal, 120% (inactive) and 116% (inactive). Moreover, the growth in the test with TK-10 renal is 97.9% (inactive) and 103% (inactive); in the test on ACHN renal, 106% (inactive) and 105% (inactive); in the test on CAKI-1 renal it was 93.4% (inactive) and 126% (inactive); in the test on A498 renal, 106% (inactive) and 96.9% (inactive); in the test on CCRF-CEM leukemia it was -24% (active) and 92.5% (inactive); in the test with MOLT-4 leukemia it was 96.5% (inactive) and 92.6% (inactive).

Take `COc1c(/C(C)=N/N=c2sc(C(C)=O)nn2-c2ccc(Cl)cc2)c(Oc2ccccc2)c(OC)c2occc12`: the growth with HT29 colon was 108% (inactive) and 86.1% (inactive); in the test with SNB-75 CNS, 80.6% (inactive) and 90.1% (inactive); with SNB-19 CNS it was 96.1% (inactive) and 98.1% (inactive); with U251 CNS, 99.5% (inactive) and 97.2% (inactive); in the test with PC-3 prostate, 102% (inactive) and 88% (inactive); in the test on SK-MEL-5 melanoma, 100% (inactive) and 103% (inactive). Moreover, the growth in the test on UACC-62 melanoma is 96.1% (inactive) and 84.7% (inactive); in the test with LOX IMVI melanoma, 91.8% (inactive) and 96% (inactive); in the test on SK-MEL-28 melanoma, 112% (inactive); in the test with SK-MEL-2 melanoma, 111% (inactive) and 114% (inactive); in the test with EKVX NSCLC it was 93.1% (inactive) and 99.8% (inactive); in the test with SN12C renal, 104% (inactive) and 98.8% (inactive). For the same compound, the growth in the test with UO-31 renal was 75.8% (inactive) and 72.3% (inactive); in the test on TK-10 renal, 124% (inactive) and 118% (inactive); in the test with ACHN renal, 109% (inactive) and 101% (inactive); in the test with CAKI-1 renal, 82% (inactive) and 64.5% (inactive); in the test on A498 renal, 100% (inactive) and 77.1% (inactive); in the test with CCRF-CEM leukemia it was 106% (inactive). Also, in the test with MOLT-4 leukemia, the growth is 103% (inactive) and 89.3% (inactive).

Regarding `CNC(=O)c1cccnc1`, the growth with HT29 colon is 105% (inactive); with SNB-75 CNS, 92.5% (inactive); in the test with SNB-19 CNS it was 105% (inactive); in the test with U251 CNS, 92.3% (inactive); in the test on PC-3 prostate, 96.9% (inactive); in the test with SK-MEL-5 melanoma, 107% (inactive). The growth was 113% (inactive) with UACC-62 melanoma; 92.9% (inactive) with LOX IMVI melanoma; 116% (inactive) in the test on SK-MEL-28 melanoma; 118% (inactive) in the test on SK-MEL-2 melanoma; 110% (inactive) in the test with EKVX NSCLC; 111% (inactive) with SN12C renal. For the same compound, the growth with UO-31 renal is 84.8% (inactive); in the test with TK-10 renal, 103% (inactive); in the test with ACHN renal, 104% (inactive); in the test with CAKI-1 renal, 92.1% (inactive); with A498 renal it was 85.6% (inactive); in the test on CCRF-CEM leukemia, 87.9% (inactive). The growth in the test on MOLT-4 leukemia was 106% (inactive).

For the compound `O=C1c2c(O)cc(O)cc2OC(c2ccc(O)c(O)c2)C1O` (configuration not stated), the growth was 108% (inactive) in the test on HCT-15 colon; 110% (inactive) with HT29 colon; 96.1% (inactive) in the test with SNB-75 CNS; 101% (inactive) in the test with SNB-19 CNS; 102% (inactive) in the test with U251 CNS; 96.4% (inactive) with PC-3 prostate. In addition, the growth in the test on SK-MEL-5 melanoma was 104% (inactive); in the test on UACC-62 melanoma, 106% (inactive); in the test with SK-MEL-2 melanoma, 105% (inactive); with EKVX NSCLC it was 119% (inactive); with SN12C renal it was 104% (inactive); in the test with TK-10 renal it was 104% (inactive). Also, the growth is 105% (inactive) in the test on ACHN renal; 118% (inactive) in the test on CAKI-1 renal; 107% (inactive) in the test with A498 renal; 97.7% (inactive) with CCRF-CEM leukemia; 107% (inactive) with MOLT-4 leukemia.
